The structures appear in SMILES notation. The whole screen tested about 340,000 compounds, of which about 5,100 (1.5%) were called active. Shown is part of a subset that was picked to be rich in actives. Unmarked numbers belong to inactive results.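 Rule for the calls: active = mean Tm shift, scaled 0 neutral to 100 positive control, at about 1.3% or above, every replicate too (limit read from the data); inconclusive = no clear call, values can overlap the other calls; inactive = the rest.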

The target in the assay is Fibroblast growth factor 22 (Homo sapiens) (UniProt Q9HCT0). As to the kind of experiment: FGF22 ligand-induced thermal stabilization – biophysical, thermal shift, single point, FGF22 synaptogenesis inhibitor project, primary screen (AID 651658). Conditions: recombinant FGF22 thermal shift, SYPRO orange fluorescence; at 9.99 µM; hits give high values; percent of sucrose octasulfate shift, DMSO zero.
Sequence of Fibroblast growth factor 22 (Homo sapiens) (Q9HCT0 whole entry, looked up): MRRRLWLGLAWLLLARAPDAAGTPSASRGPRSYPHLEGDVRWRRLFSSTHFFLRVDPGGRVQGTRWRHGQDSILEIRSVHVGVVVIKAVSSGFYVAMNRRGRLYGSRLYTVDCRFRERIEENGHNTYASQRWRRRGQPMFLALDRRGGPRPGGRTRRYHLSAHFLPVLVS
In the case of `CC(=O)NC[C@@H]1[C@@H](c2ccccc2)[C@@H](CO)N1C(=O)Cc1cccnc1`, the activity (Tm shift, normalised) is 1.29% (active).

For `CC(Sc1nncn1C)C(=O)Nc1cc(C(F)(F)F)ccc1N1CCOCC1` (configuration not stated), the activity (Tm shift, normalised) is 43% (active). Turning to `O=S(=O)(N[C@@H]1CC[C@H](CCn2cc(-c3ccccc3F)nn2)O[C@H]1CO)c1ccc(F)cc1`, the activity (Tm shift, normalised) is 0.086%. The result for `O=C(O)c1ccc(/C=N/NC(=S)NCc2ccccc2)cc1` reads 0.16%.

Take `CCCc1cn(CC[C@H]2CC[C@@H](NS(=O)(=O)c3ccccc3Cl)[C@@H](CO)O2)nn1`: the activity (Tm shift, normalised) was -0.219%.

Regarding `O=C(NCCNc1ccc([N+](=O)[O-])cc1)c1cccc2c(Br)cccc12`, the activity (Tm shift, normalised) was 0%. The result for `COc1ccc2c3c(n(C)c2c1)[C@H](CO)N(C(=O)NC(C)C)CC31CN(CC2CCCCC2)C1` reads -0.103%; that for `COc1cccc(S(=O)(=O)N(C)C[C@@H]2Oc3cc(C4=CCCCC4)ccc3S(=O)(=O)N([C@H](C)CO)C[C@H]2C)c1`, 0.057%; that for `CNC(=O)C[C@H]1C(=O)N(Cc2ccccc2)C[C@@H]1CSC`, 0.23%. For `Cc1ccc(S(=O)(=O)Nc2ccc3c(c2)C(=O)N(C)[C@@H]2CC[C@@H](CC(=O)O)O[C@H]2CO3)cc1` the value was -0.106%; for `O=C(c1ccc2c(c1)N(Cc1ccc(F)cc1)C(=O)c1ccccc1S2(=O)=O)N1CCN(c2ccccn2)CC1`, 44.2% (active). On to `CC(=O)N(C)C[C@@H]1Oc2ncc(C#Cc3ccccn3)cc2C(=O)N([C@@H](C)CO)C[C@@H]1C`, for which the activity (Tm shift, normalised) is 0.165%.

As for `CCN(CC)C(=O)N(CC)Cc1ccccc1`, the activity (Tm shift, normalised) is 43.4% (active). For `O=C(C[C@H]1C[C@H]2c3cc(NC(=O)Nc4ccc(F)cc4)ccc3O[C@H]2[C@H](CO)O1)NCC1CC1` the value was 0.011%; for `COc1cccc(S(=O)(=O)N[C@H]2C=C[C@H](CC(=O)NCc3ccc(Cl)cc3)O[C@@H]2CO)c1`, 0.005%. For `Cc1ccccc1NC(=O)Cc1nc(COC(=O)CNC(=O)c2ccc(Cl)cc2Cl)cs1` the value was 0.003%.

`COc1ccccc1N(CC(=O)Nc1ccccc1C(=O)N1CCCC1)S(C)(=O)=O`: the activity (Tm shift, normalised) is 41.8%.

With `CCOc1c(OC)cccc1C(=O)NCC1(c2ccccc2)CCCC1`, the activity (Tm shift, normalised) was -0.318%. In the case of `C[C@H]1CN([C@@H](C)CO)C(=O)c2cc(NC(=O)Cc3cn(C)c4ccccc34)ccc2O[C@@H]1CN(C)Cc1ccc(Cl)c(Cl)c1`, the activity (Tm shift, normalised) was 0.161%.

In the case of `C[C@H](CO)N1C[C@H](C)[C@@H](CN(C)C(=O)Cc2ccncc2)Oc2ncc(C3=CCCCC3)cc2C1=O`, the activity (Tm shift, normalised) is 0.188%. The result for `NS(=O)(=O)c1ccc2nc(NC(=O)C3=COCCO3)sc2c1` reads -0.051%; that for `Cc1ccn2c(-c3csc(Nc4ccc(C(=O)O)cc4)n3)c(C)nc2c1`, -0.135%. For `N#C[C@@H]1[C@H](c2ccc(C#CC3CCCCC3)cc2)[C@@H](CO)N1S(=O)(=O)c1ccccc1` the value was 0.098%. The result for `Cc1noc(C)c1S(=O)(=O)N(C)C[C@@H]1Oc2ccc(NC(=O)Cn3cnnn3)cc2CC(=O)N([C@@H](C)CO)C[C@@H]1C` reads -0.13%.

In the case of `COc1cccc(S(=O)(=O)N2CCC3(CC2)CN[C@H](CO)c2c3c3ccc(OC)cc3n2C)c1`, the activity (Tm shift, normalised) was 0.197%. As for `O=C(Cn1cnc2c(OCc3ccccc3)ncnc21)NCCCn1ccnc1`, the activity (Tm shift, normalised) was 43.3% (active). For the compound `CN(C(=O)c1cc2c(=O)n3ccccc3nc2s1)C1CCCCC1`, the activity (Tm shift, normalised) was -0.192%. For `Cc1c(CCOC(=O)CC23CC4CC(CC(C)(C4)C2)C3)sc[n+]1Cc1ccc([N+](=O)[O-])cc1` the value was -0.223%; for `O=C(OCC(=O)N1CCN(C(=O)c2ccco2)CC1)c1cccc(O)c1`, 0.05%. Turning to `Cn1cncc1COC(=O)c1ccc(Cl)cc1`, the activity (Tm shift, normalised) was 0.094%.

Turning to `CN(C)CCCn1c(=O)n(Cc2ccccc2)c(=O)c2c3c(sc21)CCCCC3`, the activity (Tm shift, normalised) was 5.16% (active). The result for `Cc1ccc2[nH]cc(CCNC(=O)C3CCCCC3)c2c1` reads -0.161%. For the compound `CC(C)(C)N1C(=O)c2c(C(=O)OCc3ccccc3)[nH]c(-c3ccccc3)c2C1=O`, the activity (Tm shift, normalised) was 2.17% (active). For `C[C@@H](NC(=O)C[C@H]1CC[C@@H](NC(=O)Cc2ccccn2)[C@@H](CO)O1)c1ccccc1`, the activity (Tm shift, normalised) was -0.123%. The result for `OC[C@@H]1Nc2ccc(-c3ccc(F)cc3)cc2[C@@H]2[C@H]1CCN2Cc1ccc(F)cc1` reads -0.323%; that for `COc1cccc(C2CC(c3ccccc3)=NN2S(=O)(=O)c2ccccc2)c1OC` (configuration not stated), 44% (active). For `CO[C@H]1CN(C)C(=O)c2cc(NC(=O)c3nc4ccccc4s3)ccc2OC[C@H](C)N(Cc2cccnc2)C[C@@H]1C` the value was -0.365%. For `CN1c2ccc(-c3ccc(F)cc3)cc2[C@@H]2[C@@H](CCN2C(=O)c2cccnc2)[C@H]1CO` the value was -0.025%; for `C[C@H]1CN([C@@H](C)CO)C(=O)Cc2cc(N(C)C)ccc2O[C@@H]1CN(C)S(=O)(=O)c1ccc(F)cc1`, -0.149%; for `CCOc1ccc(-c2cc(C(=O)N/N=C/c3ccc(O)cc3)c3ccccc3n2)cc1`, 0.307%. As to `O=S(=O)(ON(c1ccccc1)S(=O)(=O)c1ccccc1)c1ccccc1`, the activity (Tm shift, normalised) is 1.68% (active). Consider `COc1cc2nc(CN(C)Cc3ccc(F)cc3)[nH]c(=O)c2cc1OC`, for which the activity (Tm shift, normalised) is -0.106%. In the case of `COc1cc(C(=O)NCc2ccncc2)cc(Br)c1OCc1ccccc1`, the activity (Tm shift, normalised) is -0.2%.

`O=C(Nn1cnnc1)c1ccc([N+](=O)[O-])cc1`: the activity (Tm shift, normalised) was 42.7%. For `COc1ccc(NC(=O)CCNS(=O)(=O)c2ccc3c(c2)c(=O)n(C)c(=O)n3C)cc1OC` the value was -0.132%. In the case of `O=C(CN1CCCCCC1)Nc1ccc(Br)cc1[N+](=O)[O-]`, the activity (Tm shift, normalised) was -0.021%. For `Cc1ccccc1OS(=O)(=O)c1cccc([N+](=O)[O-])c1` the value was 43% (active).

`COc1cccc(NC(=O)c2nn(-c3ccc(OC)cc3OC)c(=O)c3ccccc23)c1`: the activity (Tm shift, normalised) is 43.4% (active). For `O=C(C[C@H]1CC[C@H]2[C@@H](COC[C@H](O)CN2C(=O)c2ccccc2F)O1)NCc1ccccc1` the value was 0.053%; for `Cc1ccc(S(=O)(=O)N(C)C[C@@H]2OCCCC[C@@H](C)Oc3ccc(NS(=O)(=O)c4ccccc4)cc3C(=O)N([C@H](C)CO)C[C@@H]2C)cc1`, -0.059%. The result for `C[C@H]1CN([C@@H](C)CO)S(=O)(=O)c2ccc(-c3cccnc3)cc2O[C@H]1CN(C)C(=O)C1CCCCC1` reads 0.041%. The result for `CCC1C(=O)NCCN1C(=O)c1ccc2nc(Cc3ccc(OC)cc3)oc2c1` (configuration not stated) reads 0.064%; that for `C[C@H]1CN([C@@H](C)CO)C(=O)Cc2cc(NS(=O)(=O)c3cn(C)cn3)ccc2O[C@@H]1CN(C)C(=O)Nc1ccc2c(c1)OCO2`, -0.296%; that for `COc1cccc(-c2ccc3c(c2)[C@@H]2[C@@H](CCN2S(=O)(=O)C2=NC(C)C=N2)[C@@H](CO)N3C)c1` (some centres not stated), -0.294%. On to `CC(C)=C1C2CCC1C1C(=O)N(NC(=O)c3ccco3)C(=O)C21` (configuration not stated), for which the activity (Tm shift, normalised) is -0.011%. For `O=S(=O)(c1cccs1)N1CCCc2nc(-c3ccc(Br)cc3)ccc21` the value was 0.061%; for `O=C(NN=Cc1ccc([N+](=O)[O-])cc1)C1CC1`, -0.001%.

As for `COc1ccc(CN(C)C[C@H]2OCCCC[C@@H](C)Oc3ccc(NS(=O)(=O)c4ccccc4)cc3C(=O)N([C@@H](C)CO)C[C@@H]2C)cc1`, the activity (Tm shift, normalised) is 0.068%. The result for `CC(C(=O)O)n1cnc2sc3c(c2c1=O)CCCC3` (configuration not stated) reads 43.5% (active). For `CO[C@@H]1CN(C)C(=O)c2ccc(NC(=O)Nc3ccccc3)cc2OC[C@@H](C)N(C(=O)CN(C)C)C[C@H]1C` the value was -0.352%; for `CCC(=O)Nc1ccc2c(c1)C(=O)N(C)[C@@H]1CC[C@@H](CC(=O)NCc3ccccc3Cl)O[C@H]1CO2`, -0.111%; for `O=C(N/N=C/c1ccc([N+](=O)[O-])cc1)c1c[nH]c2ccccc12`, 1.58% (active). The result for `COc1ccc(S(=O)(=O)Nc2ccc3c(c2)C(=O)N([C@H](C)CO)C[C@@H](C)[C@H](CN(C)C(=O)c2ccncc2)OCCCC[C@@H](C)O3)cc1` reads -0.014%; that for `CCCN1C[C@H](C)[C@@H](OC)CN(C)C(=O)c2cc(NS(=O)(=O)CC)ccc2OC[C@H]1C`, -0.257%.

Take `CC(C)NC(=O)Nc1ccc2c(c1)C(=O)N([C@H](C)CO)C[C@H](C)[C@H](CN(C)C(=O)CCC(F)(F)F)OCCCC[C@H](C)O2`: the activity (Tm shift, normalised) was -0.429%. The result for `Cc1cc(Cl)ccc1OCCCC(=O)Nc1cccc(-n2cnnn2)c1` reads 0.032%; that for `Cn1c2ccccc2c(=O)c2c(O)cccc21`, 43.7% (active). For `C/C=C/c1cnc2c(c1)C(=O)N([C@H](C)CO)C[C@H](C)[C@@H](CN(C)CC1CCOCC1)O2` the value was -0.049%; for `O=C(c1cnccn1)N1CC(=O)N2[C@H](C1)[C@H](c1ccc(/C=C/c3ccccc3)cc1)[C@@H]2CO`, -0.069%. The result for `O=C(OCc1cc(=O)n2ccsc2n1)C1(c2ccc(Cl)cc2)CC1` reads 0.39%; that for `CCc1nnc(NC(=O)c2cccc(S(=O)(=O)N(C)c3ccc(OC)cc3)c2)s1`, 0.249%; that for `O=C(c1ccncc1)c1ccc([N+](=O)[O-])cc1`, 43.1% (active).

With `CO[C@@H]1CN(C)C(=O)c2cc(NS(=O)(=O)c3cccc(F)c3)ccc2OC[C@@H](C)NC[C@@H]1C`, the activity (Tm shift, normalised) is -0.14%. The result for `COc1ccc(-n2nc(C(=O)Nc3cc(OC)c(OC)c(OC)c3)c3ccccc3c2=O)c(OC)c1` reads 0.293%; that for `CN(C)C(CNC(=O)Cc1ccc([N+](=O)[O-])cc1)c1ccccc1` (configuration not stated), 42.9% (active). The result for `CO[C@@H]1CN(C)C(=O)c2cc(NC(=O)c3ccccc3F)ccc2OC[C@H](C)N(C(C)=O)C[C@@H]1C` reads 0.052%; that for `Cc1ccc(S(=O)(=O)NCC[C@H]2CC[C@H](NC(=O)c3ccccn3)[C@@H](CO)O2)cc1`, -0.462%.

The record behind these values is PubChem BioAssay AID651658 (Broad Institute, 2012).
